Structures are written as SMILES. For some assays here: Potency and affinity values are given separately. Inconclusive results are not listed. Some of the results follow. Calls of active or inactive are those of the source.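 The calls were made as follows, unless noted: active = falling signal with fitted half-maximal potency no higher than twice the top valid tested dose; inconclusive = poor fit quality, or flat fit spanning -70% to -30%; inactive = potency over limit, rising signal, or flat fit inside 30%.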

Assay [1] in a line: fungal growth arrest, C. neoformans – Alamar Blue, cherry-picks, dose response (AID 686998). For orientation: Resazurin is reduced to fluorescent resorufin, in cell work by metabolically active cells.
The nature of assay [2]: viability loss in HepG2 hepatoma cells – cell-based, cherry-picks, set 2, cytotoxicity control, dose response (AID 687002;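 active = a dose-response fit showing signal loss, with half-maximal concentration no higher than twice the top tested dose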).
A short description of assay [3]: viability loss in HeLa cells – cell-based, ATP luminescence, cherry-pick samples, cytotoxicity control, dose response (AID 687004;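 active = a fitted half-maximal concentration no higher than twice the top valid tested dose, with signal falling as cells die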;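 also: 0% = neutral control median and -100% = staurosporine 10 µM control median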).
Assay [4] is described as follows: C. neoformans lysis by adenylate kinase leakage – AK release luminescence, cherry-picks, dose response (AID 687000;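 active = fitted dose curve reaches 40% lysis signal rise at or below the highest valid concentration tested for that sample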;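 also: luminescent detection of adenylate kinase leaking from lysed yeast; 0% = median neutral control signal and 100% = double that signal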).
A short description of assay [5]: A549 cell cytotoxicity, dose response, cytotoxicity control, plate reader, cherry-pick, antagonist series (AID 743412; call rule not given here;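 also: 0% = neutral control wells and -100% = positive control wells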).
A short description of assay [6]: toxicity toward HepG2 liver cells – cell-based, plate reader, cherry-pick, antagonist series, cytotoxicity control, dose response (AID 743416; call rule not given here;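 also: 0% = neutral control wells and -100% = positive control wells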).
For assay [7], the target named is Melanocortin receptor 4 (Homo sapiens) (UniProt P32245). The assay can be described thus: blockade of melanocortin 4 receptor signaling – cell-based, plate reader, cherry pick, counter-screen for LGR2 antagonist project, dose response (AID 743444; call rule not given here). For orientation: A counterscreen serves to expose hits that act by an unwanted route or on another target.
A short description of assay [8]: Ring1 de-repression measured by qPCR – cell-based, mouse ESC, RT-qPCR, cherry-pick, esBAF inhibitor project, confirmation (AID 743176;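 active = Ring1 gene expression raised more than 2-fold over untreated cells in both replicates at either tested dose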;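 also: Ring1 transcript normalised to actin housekeeping signal by TaqMan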). The settings on record: mouse ESC E14, Ring1 mRNA RT-qPCR fold change, stronger effect = higher value. Background: In qPCR the cycle at which signal appears reflects the starting amount.
Assay [9] in a line: Fgf4 repression measured by qPCR – cell-based, mouse ESC, RT-qPCR, cherry-pick, esBAF inhibitor project, confirmation (AID 743177;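 active = Fgf4 expression under 0.8 fold of control in both repeat measurements at one or both tested doses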;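 also: Fgf4 transcript normalised to actin in duplex TaqMan qPCR; cells exposed to compound for 24 h before lysis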). The settings on record: mouse ESC E14, Fgf4 mRNA qPCR fold change, stronger effect = lower value.
The nature of assay [10]: Bmi1 mRNA increase in mouse ESCs – cell-based, RT-qPCR, mouse ESC, single point, cherry-pick, confirmation (AID 743180;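 active = Bmi1 expression fold change above 6 at either tested concentration, seen in replicate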;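 also: higher fold means more Bmi1 de-repression and stronger esBAF inhibition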). The settings on record: mouse ESC E14, Bmi1 mRNA qPCR fold, stronger effect = higher value.
A short description of assay [11]: viability loss in A549 cells – cell-based, plate reader, single point, cherry-pick, cytotoxicity control (AID 743188; call rule not given here). As to conditions: at 25 µM.
Assay [12] is described as follows: viability loss in HepG2 cells – cell-based, plate reader, single point, cherry-pick, cytotoxicity control (AID 743189; in the data active = activity change below about -50%). As to conditions: at 25 µM, stronger effect = lower value.
Assay [13] in a line: viability loss in HEK293 cells – cell-based, plate reader, single point, cherry-pick, cytotoxicity control (AID 743190; in the data active = activity change below about -38%, passing the limit was not always enough). The settings on record: at 25 µM.

Consider `O=C(NCCN1CCCCC1)[C@@H]1N[C@@H]2c3ccc(-c4ccncc4)c(=O)n3C[C@@H]2[C@H]1CO`, for which the result in assay [1], in assay [2] and in [3] was inactive.
As for `O=C(C[C@@H]1CC[C@H]2[C@@H](COC[C@H](O)CN2Cc2ccc(Oc3ccccc3)cc2)O1)Nc1nccs1`, the compound was called inactive in assay [1] and in assay [2].
On to `CCCNC(=O)C[C@@H]1CC[C@@H]2[C@H](COc3ccc(NC(=O)CCC)cc3C(=O)N2C)O1`, for which the compound was classed as inactive in [1] and in assay [2].
For `Cc1ccc(CSc2ncnc3c2cnn3-c2ccc(C)cc2)cc1`, the outcome in [1] and in assay [2] was inactive.
Consider `C[C@@H]1CN([C@H](C)CO)S(=O)(=O)c2ccc(C#CC3CC3)cc2O[C@H]1CN(C)CC1CCOCC1`, for which the result in assay [1] and in assay [2] was inactive.
Regarding `C[C@H](CO)N1C[C@H](C)[C@@H](CN(C)CC2CCOCC2)Oc2ncc(C#Cc3ccc(F)cc3)cc2C1=O`, the result in assay [1], in assay [2] and in assay [3] was inactive.
As for `CC(C)NC(=O)Nc1ccc2c(c1)C(=O)N([C@@H](C)CO)C[C@@H](C)[C@H](CN(C)C(=O)c1ccncc1)OCCCC[C@H](C)O2`, the compound was called inactive in assay [1], in assay [2] and in [3].
For the compound `C[C@@H]1CN([C@H](C)CO)C(=O)c2cc(NC(=O)Nc3cccc4ccccc34)ccc2O[C@@H]1CN(C)C(=O)Nc1ccccc1`, the compound was classed as inactive in assay [1], in [4], in [2], in assay [5], in assay [6] and in assay [7].
Regarding `Cc1noc(C)c1NC(=O)Nc1ccc2c(c1)C(=O)N([C@@H](C)CO)C[C@H](C)[C@H](CN(C)CC1CCCCC1)O2`, the outcome in assay [1], in assay [2] and in [3] was inactive.
As to `CC(C)NC(=O)Nc1ccc2c(c1)C(=O)N([C@@H](C)CO)C[C@H](C)[C@@H](CN(C)S(=O)(=O)c1cccs1)OCCCC[C@H](C)O2`, the call in assay [1], in assay [2] and in assay [3] was inactive.
As for `C[C@H]1CN([C@@H](C)CO)C(=O)Cc2cc(N(C)C)ccc2O[C@@H]1CN(C)C(=O)Nc1ccc(C(F)(F)F)cc1`, the outcome in assay [1], in assay [2] and in assay [3] was inactive.
As to `O=C(N[C@H]1CC[C@H](CCn2cc(-c3ccccn3)nn2)O[C@H]1CO)c1ccc(F)cc1`, the compound was classed as inactive in assay [1] and in assay [2].
For `C[C@H]1CN([C@@H](C)CO)C(=O)c2cc(NC(=O)Nc3ccc(F)cc3)ccc2O[C@@H]1CN(C)S(C)(=O)=O`, the outcome in assay [1] and in assay [2] was inactive.
With `O=C(NC1CCCCC1)N[C@H]1C=C[C@@H](CC(=O)N2CCOCC2)O[C@@H]1CO`, the result in [1], in assay [2] and in [3] was inactive.
Take `O=C(NCCc1ccccc1)[C@@H]1[C@@H](CO)[C@@H]2Cn3c(cccc3=O)[C@H]1N2C(=O)C1CCC1`: the call in assay [1], in assay [2] and in assay [3] was inactive.
Turning to `C[C@@H]1CCCCO[C@@H](CN(C)C(=O)Nc2ccc3c(c2)OCO3)[C@@H](C)CN([C@H](C)CO)C(=O)c2cc(NC(=O)Nc3cccc4ccccc34)ccc2O1`, the outcome in assay [1], in assay [2] and in [3] was inactive.
Regarding `C[C@@H]1CN([C@@H](C)CO)C(=O)c2cc(NC(=O)Nc3ccccc3)ccc2O[C@@H]1CN(C)C(=O)Nc1cccc2ccccc12`, the compound was classed as inactive in [1] and in assay [2].
Take `COCC(=O)N(C)C[C@H]1Oc2ncc(-c3ccccc3F)cc2C(=O)N([C@@H](C)CO)C[C@H]1C`: the compound was classed as inactive in assay [1], in assay [2] and in assay [3].
Regarding `C[C@H](CO)N1C[C@H](C)[C@H](CN(C)Cc2ccc(-c3ccccc3)cc2)Oc2c(NC(=O)c3ccncc3)cccc2C1=O`, the outcome in assay [1] and in [2] was inactive.
For `C[C@@H]1CN([C@@H](C)CO)C(=O)c2cc(NC(=O)C3CC3)ccc2O[C@H]1CN(C)CC1CCCCC1`, the result in assay [1], in assay [2] and in assay [3] was inactive.
Turning to `COc1ccc(C2=Nc3ccccc3NC(=O)C2N(C(=O)c2cc3ccccc3[nH]2)c2ccccc2)cc1` (centres undefined), the result in assay [1], in assay [4] and in assay [2] was inactive. The fold change in [8] (Ring1 fold increase, at 7 µM) is 1.31; in assay [8] (at 33 µM), 0.913 (inactive); in [10] (Bmi1 de-repression, at 7 µM) it was 1.36; in [10] (at 33 µM), 1.54 (inactive). Further, the Fgf4 expression fold change in assay [9] (Fgf4 expression, at 7 µM) is 1.01; in assay [9] (at 33 µM), 0.976 (inactive). For the same compound, in assay [11], the cell viability change % (negative = cytotoxic) is 6.45% (inactive). The values for the activity change, negative = inhibition in assay [12] and in [13] were -23.1% (inactive) and -16.6% (inactive), respectively.
Consider `CCCNC(C)C(=O)Nc1ccccc1C` (centres undefined), for which the result in [1], in assay [2] and in [3] was inactive.
In the case of `CO[C@H]1CN(C)C(=O)c2cc(NC(=O)C3CC3)ccc2OC[C@@H](C)N(Cc2cncnc2)C[C@H]1C`, the call in [1], in assay [2] and in assay [3] was inactive.
For `O=C(CSc1ncnc2c1cnn2-c1ccccc1)Nc1ccc2c(c1)OCO2`, the result in assay [1], in assay [4] and in assay [3] was inactive.
Take `COc1ccc(CN(C)C[C@H]2Oc3ccc(NC(=O)Nc4ccc(F)cc4)cc3CC(=O)N([C@@H](C)CO)C[C@@H]2C)cc1`: the result in assay [1] and in assay [2] was inactive.
As for `COc1cccc(-c2ccc3c(c2)[C@H]2[C@H](CCN2C(=O)Cc2ccncc2)[C@H](CO)N3C)c1`, the compound was called inactive in [1] and in assay [2].
`C[C@H]1CN([C@@H](C)CO)C(=O)Cc2cc(NS(C)(=O)=O)ccc2O[C@@H]1CN(C)Cc1ccc(Cl)c(Cl)c1`: the call in assay [1], in assay [2] and in [3] was inactive.
On to `S=C(Nc1ccc(Cl)cc1Cl)Nc1ccccc1Oc1ccccc1`, for which the compound was called inactive in assay [1], in assay [2] and in [3].
As to `COCC(=O)NC[C@H]1N[C@H](CO)[C@H]1c1ccc(C2=CCCC2)cc1`, the result in assay [1], in assay [2] and in assay [3] was inactive.
